Experimental data published in PubChem BioAssay AID434958 (Southern Research Specialized Biocontainment Screening …, 2010).
Among all 1,200 compounds or so, about 400 (33%) were called active. Only a sample is shown. Results with a measured potency or affinity are listed apart. Values without a mark were called inactive. How the calls were made is not given here.

Test: mammalian cell cytotoxicity, dose response, cytotoxicity control (AID 434958);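 further: cells exposed to compound for 72 hours before readout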
Details: cytotoxicity counter-screen; series mostly up to 40 µM; viability: at the top concentration

Structure (SMILES)	viability [%]
CCOC(=O)N1CCN(CC(=O)Nc2nnc(C(F)(F)F)s2)CC1	98.6
COC(=O)N1C(=O)[C@](Cc2ccccc2)(c2ccccc2)N1C(=O)OC	96.3
CCC(=O)Nc1cc(OC)c(NC(=O)c2ccccc2)cc1OC	92.4
COc1ccc(Nc2cc(C(=O)NCc3ccco3)c3ccccc3n2)c(OC)c1	88.6
CC(C)C(=O)Nc1ccc(NC(=S)NC(=O)c2ccc([N+](=O)[O-])cc2)cc1	103
Cn1c(O)c(C2=c3ccccc3=NC2=O)[nH]c1=S	88.5
C=CCNC1=C(Cl)C(=O)N(c2cccc(Cl)c2Cl)C1=O	110
O=C(CN1C(=O)c2cccc([N+](=O)[O-])c2C1=O)N1CCN(c2ccc(F)cc2)CC1	102
CCCn1nc2cc(C(=O)NCCCCc3ccccc3)ccc2c1OCC	96.3
Cc1cc(C)c(O)c(-c2cc(C(=O)NCc3ccccc3)[nH]n2)c1	83.2
COCCCNc1nc(SCc2ccccc2)nc2sc3c(c12)CCC3	94.6
CCC(CC)c1nnc(NC(=O)c2ccc(N3CCCCC3)c([N+](=O)[O-])c2)s1	88.6
Cc1cc2ccccc2n1CCNC(=O)COc1ccccc1	88.3
Cc1ccc(C(=O)NCCc2nnc3ccc(SCC(=O)Nc4ccccc4C)nn23)cc1	91.8
CCN(CC)c1ccc(S(=O)(=O)N2CCOCC2)cc1NC(=O)CSc1cccc[n+]1[O-]	99.1
O=C(CNc1ccccc1Cl)Nc1cc(S(=O)(=O)N2CCOCC2)ccc1Cl	88.4
CC(=O)COc1ccc2c3c(c(=O)oc2c1C)CCCCC3	88.8
CCOC(=O)Cn1nc(-c2ccc(C)cc2)c2ccccc2c1=O	99.6
CCOC(=O)C1CCN(C(=O)CCCCn2c(=O)[nH]c3ccccc3c2=O)CC1	101
Cc1ccc(NC(=O)C2(c3ccccc3)CC2(Cl)Cl)cc1C (stereo not given)	88.7
Cc1ccccc1OCC(=O)Nc1ccccc1N1CCCCC1	84.7
CCOc1cc(/C=N\Nc2ccc([N+](=O)[O-])cc2)ccc1OCC(=O)Nc1ccc(C)c(C)c1	92.4

Structure (SMILES)	viability [%]
CN(C)C(=O)c1ccc(-n2nc(C(F)(F)F)c3c2CCCC3)cc1	105
CC(=O)Nc1cccc(/C(C)=N/NC(N)=S)c1	98.6
Cc1c(-c2ccccc2)cnc2c(C)cccc12	94
Cc1cc(NC(=O)CSc2ncnc3c2cnn3-c2ccccc2)no1	107
Cc1cc(NC(=O)COc2nnc(-c3ccccc3)c3ccccc23)no1	102
CCOC(=O)c1ccc(C(=O)NNC(=O)C2CC=CCC2)cc1 (stereo not given)	95.2
O=C(Nc1ccccc1)c1c2c(nc3ccccc13)CCCC2	109
CC12CCC(C/C1=N/NC(=O)Nc1ccccc1)C2(C)C (stereo not given)	83.7
Cc1cc(C)c(C)c(S(=O)(=O)N2C(=S)NC(=O)C2C(C)C)c1C (stereo not given)	89.1
O=C(c1cc2c(s1)CCCC2)n1cccn1	101
O=C(N/N=C\c1cn[nH]c1-c1ccc(Cl)cc1)c1cccs1	95.4
O=C(CSc1nnc(SCc2ccc(Cl)cc2)s1)c1ccc2c(c1)OCO2	93.7
C=CCSc1nc2c(c(-c3ccsc3)c1C#N)CN(C)CC2	92.9
O=C(NN1C(=O)C2C(C1=O)C1C=CC2C12CC2)c1ccncc1 (stereo not given)	106
O=c1[nH]c(CN(CCO)CCO)nc2c1C1(CCCCC1)Cc1ccccc1-2	94.6
CN(/N=C/c1ccncc1)c1cnc2ccccc2n1	87
c1ccc(-c2n[nH]c3c2CCC3)cc1	97.4
CSc1ncnc2c1ccn2CC(=O)Nc1ccc(C)c(C)c1	109
CCCOc1ccccc1NC(=O)/C=C/C(N)=O	104
CC(=O)OCC(=O)Nc1ccc(C(C)=O)cc1	97.7
CC(C)(C)[C@@H]1C=C(C(=O)Nc2ccccc2)O[C@H](OCc2ccc(CO)cc2)C1	84.5
Cc1cccnc1NC(=S)NC(=O)c1cncc(Br)c1	97.7

Structure (SMILES)	viability [%]
COc1ccc(CNC(=O)C2CCN(S(=O)(=O)c3c(C)noc3/C=C/N(C)C)CC2)cc1	99.2
CC(C)(C)C1CCC(OCC(O)CN2CCN(c3ccccn3)CC2)CC1 (stereo not given)	92.3
COc1ccc(-c2csc(-c3cccs3)n2)c(OC)c1	91
CCC(=O)Oc1oc(-c2ccccc2)nc1C=Nc1ccc(C)cc1	85.8
CCn1cc(C(=O)O)c(=O)c2cc(F)c(N3CCN(C(=S)NC(=O)c4ccccc4C)CC3)cc21	96.7
COC(=O)c1cc(OC)c(OC)cc1NC(=S)N1CCN(C)CC1	97.6
Cc1nnc(SCC2=C(C(=O)O)N3C(=O)C(NC(=O)COc4ccc(F)cc4)C3SC2)s1 (stereo not given)	109
COc1cc(C(=S)N2CCOCC2)ccc1OC(=O)c1ccc([N+](=O)[O-])cc1[N+](=O)[O-]	84.7
CC1CN(C(=S)NC(=O)c2cccc([N+](=O)[O-])c2)CC(C)O1 (stereo not given)	97.2
COc1ccc(C(=O)Nc2cccc3c2CCCC3)c(OC)c1	89.2
O=C(Oc1c(-c2ccccc2)c(=O)n2c3c(cccc13)CC2)c1cccc([N+](=O)[O-])c1	99
CN(C)c1ccc(/C=N/NC(N)=S)cc1[N+](=O)[O-]	101
O=C(CCCCCN1C(=O)c2cccc([N+](=O)[O-])c2C1=O)Nc1ccccc1F	105
CC(=O)NC(=S)Nc1ccc(NC(=O)c2cccs2)cc1	107
CCN=c1scc(-c2ccccc2)n1/N=C/c1ccccn1	89.3
CC1CCc2nc(NC(=O)C3COc4ccccc4O3)sc2C1 (stereo not given)	84.2
COc1ccc(CCNCc2csc3nc4ccccc4n23)cc1OC	90
Cc1cc(C)cc(NC(=S)NN)c1	80.8
CSc1ccc(/C=C/C(=O)NC23CC4CC(CC(C4)C2)C3)cc1	85.6
c1ccc(-c2cc3ccccc3[nH]2)cc1	99.8
C/C(=N\NC(=O)c1cc2c(s1)CCC(C)C2)c1ccc[nH]1 (stereo not given)	93.7
Cc1cccc2c(C(=O)n3cccn3)cc(-c3ccccc3Cl)nc12	104

Structure (SMILES)	viability [%]
O=C(Oc1c(-c2ccccc2)c(=O)n2c3c(cccc13)CC2)c1ccc(F)cc1	104
COc1ccccc1-c1cc(C(=O)Nc2c(C)n(C)n(-c3ccccc3)c2=O)no1	100
COc1ccc(OC)c(-c2cc(C(=O)Nc3c(C)n(C)n(-c4ccccc4)c3=O)no2)c1	84.8
O=C(CCSc1ccc(Cl)c(Cl)c1)NC12CC3CC(CC(C3)C1)C2	85.1
COc1ccnc(CS(=O)c2nc3cc(OC(F)F)ccc3[nH]2)c1OC (stereo not given)	99.2
O=C(CSc1ccc([N+](=O)[O-])cn1)Nc1ccc(N2CCOCC2)cc1	101
CC(C(=O)Nc1cc([N+](=O)[O-])ccc1Cl)N1CCN(c2ccccc2O)CC1 (stereo not given)	83.3
O=C(Nc1ccc(N2CCCCC2)cc1)c1cc([N+](=O)[O-])cc([N+](=O)[O-])c1	83.6
O=C(Nc1ccccc1N1CCCC1)c1ccc2c(c1)OCO2	91
CCOC(=O)COc1ccc2nsnc2c1	105
CN(C)c1ccc(N=Nc2cccc3ccoc23)cc1	89.5
N#C/C(C(=O)NCc1ccco1)=C1/SC=C(c2ccccc2)N1c1ccccc1	92
CCOc1ccc(-c2nc(-c3ccccc3C)no2)cc1	96.4
COc1cc(NC(=S)NC(=O)c2ccco2)ccc1NC(=O)C(C)C	96.5
Cc1n[nH]c(C)c1CCCOc1ccccc1	98.6
COc1cc(NC(=O)c2ccccc2)c(OC)cc1NC(=O)CN1CCOCC1	112
COc1ccc(C(=O)CN(C(=O)c2ccc(Cl)cc2)N2C(=O)c3ccccc3C2=O)cc1	98.5
COc1cc(NC(=O)c2ccccc2Cl)ccc1NC(=O)c1ccco1	91.6
O=C(CN1CCN(S(=O)(=O)c2ccc(F)cc2)CC1)Nc1ccc2c(c1)OCCO2	97.2
O=c1[nH]c(CSc2nnc3ccccn23)nc2ccccc12	104
O=C(CCN1C(=O)/C(=C/c2ccccc2F)SC1=S)Nc1ccccn1	103
Cc1ccc(C(=O)NN2C(=O)/C(=C/c3cccn3C)SC2=S)cc1	97.2

Structure (SMILES)	viability [%]
CN(c1ccc(OCC(=O)Nc2ccc3[nH]c(=O)[nH]c3c2)cc1)S(=O)(=O)c1ccc(Cl)cc1	106
CCN1C(=O)C(O)(CC(=O)c2ccc(-n3cccc3)cc2)c2ccccc21 (stereo not given)	95.4
NC(=O)Nc1ccc(C(=O)OCC(=O)Nc2ccc(Cl)cn2)cc1	103
O=C(Cn1ncc2c3ccccc3n(Cc3ccccc3F)c2c1=O)NCCCN1CCCC1=O	84.4
CSc1nc(-c2ccc(Cl)cc2)nn1S(=O)(=O)c1ccccc1	89.6
Cc1cccc(N2CCN(CC3CCCCC3)CC2)c1C	102
CCOC(=O)Cc1nc2ccccc2[nH]1	107
COc1ccc(CNC(=O)c2sc3nc4c(c(C(F)(F)F)c3c2N)CCC4)cc1	94.8
CCOC(=O)c1[nH]c2ccccc2c1NC(=O)Nc1ccc(OC)cc1	97.4
O=C(O)CSc1ncnc2c1sc1nc(-c3ccccc3)c3c(c12)CCC3	91.9
CC(C)(C)c1ccc(C(=O)Oc2ccc3c(c2)OCC3=O)cc1	86.2
CS/C(N)=N/N=C/c1cc(Br)cc(Br)c1O	96.2
CCOC(=O)N1CCN(C(=O)CSc2nnc(-c3ccccc3OC)o2)CC1	96.8
O=C(N/N=C/c1cccc(NC(=O)c2ccc(Cl)cc2)c1)c1cccc(O)c1	88.1
NNC(=O)c1cccc(O)c1	103
Cc1cc(C2C(=O)c3ccccc3C2=O)c(C)c(C)c1C	90.2
CCOC(=O)c1ccc(-c2ccc(C=O)o2)cc1	99.5
CCCCNC(=O)/C(=C/c1ccccc1)NC(C)=O	106
COc1ccc([C@H]2CC(=O)C=C(/C=C/c3ccccc3)C2)cc1OC	82
NS(=O)(=O)c1cccnc1Nc1c(Cl)cccc1Cl	103
COCCSc1nc2sc3c(c2c(=O)n1-c1ccccc1)CCN(C)C3	98.3
CCOC(=O)C1CCCN(c2ccc(NC(=O)c3snc4c(=O)[nH]cnc34)cc2)C1 (stereo not given)	103
